According to PubChem BioAssay (NCI):
The panel holds about 83,000 compounds, 20% with a hit somewhere; the sample as a whole holds those more often.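 Results are percent growth after 48 hours of single-concentration exposure. 100 means growth as in untreated cells, lower positive values show inhibition; negative values down to -100 show cell death.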 Calls of active or inactive are those of the source. Rule for the calls: active = growth percent below 10; inactive = the rest.

How the values were obtained:
Assay in all cases: NCI-60 one-dose screen, 48 h (100 = growth as untreated, 0 = no growth, -100 = all killed)
Details in all cases: 10 µM unless noted
SR leukemia = system: SR leukemia
RPMI-8226 leukemia = system: RPMI-8226 leukemia
OVCAR-8 ovarian = system: OVCAR-8 ovarian
OVCAR-5 ovarian = system: OVCAR-5 ovarian
OVCAR-4 ovarian = system: OVCAR-4 ovarian
SK-OV-3 ovarian = system: SK-OV-3 ovarian
IGROV1 ovarian = system: IGROV1 ovarian
OVCAR-3 ovarian = system: OVCAR-3 ovarian
HS 578T breast = system: HS 578T breast
NCI/ADR-RES ovarian = system: NCI/ADR-RES ovarian
T-47D breast = system: T-47D breast
BT-549 breast = system: BT-549 breast
MDA-MB-435 melanoma = system: MDA-MB-435 melanoma
SW-620 colon = system: SW-620 colon
MCF7 breast = system: MCF7 breast
HCT-116 colon = system: HCT-116 colon
HCC-2998 colon = system: HCC-2998 colon
KM12 colon = system: KM12 colon

Measured: growth

CSc1nc(CC(C)C)c(C#N)c(=O)n1C
inactive: SR leukemia 47.4% | RPMI-8226 leukemia 64.5% | OVCAR-8 ovarian 77.1% | OVCAR-5 ovarian 74.7% | OVCAR-4 ovarian 52.4% | SK-OV-3 ovarian 87.7% | IGROV1 ovarian 71.8% | OVCAR-3 ovarian 61.3% | HS 578T breast 58.4% | NCI/ADR-RES ovarian 72.5% | T-47D breast 33.4% | BT-549 breast 58.8% | MDA-MB-435 melanoma 65.8% | SW-620 colon 63.1% | MCF7 breast 38.7% | HCT-116 colon 60.4% | HCC-2998 colon 79.4% | KM12 colon 86.5%

N#C/C(=C/C=C/c1ccccc1)S(=O)c1ccccc1 (stereo unspecified)
active: SR leukemia 3.12% | RPMI-8226 leukemia -8.55% | OVCAR-5 ovarian -55.4% | IGROV1 ovarian 1.27% | OVCAR-3 ovarian -82.2% | T-47D breast -20.1% | BT-549 breast -77.9% | MDA-MB-435 melanoma -29.8% | SW-620 colon -40.4% | MCF7 breast -40.2% | HCT-116 colon -89.6% | HCC-2998 colon -88.9% | KM12 colon -42.4%
inactive: OVCAR-8 ovarian 14.1% | OVCAR-4 ovarian 18.6% | SK-OV-3 ovarian 32.3% | HS 578T breast 15.8% | NCI/ADR-RES ovarian 11.9%

N#CC1=C(N)Oc2c(ccc3ccccc23)C1c1cc2ccccc2n2nnnc12 (stereo unspecified)
inactive: OVCAR-8 ovarian 26.6% | OVCAR-5 ovarian 39.4% | OVCAR-4 ovarian 65% | SK-OV-3 ovarian 12.5% | IGROV1 ovarian 33.3% | HS 578T breast 17.7% | T-47D breast 25% | BT-549 breast 16.2% | HCC-2998 colon 46.9% | KM12 colon 18.1%
active: SR leukemia 3.88% | RPMI-8226 leukemia -8.74% | OVCAR-3 ovarian -20.7% | NCI/ADR-RES ovarian 0.93% | MDA-MB-435 melanoma -27.7% | SW-620 colon 9.58% | MCF7 breast 9.81% | HCT-116 colon -5.37%

c1ccc(-c2nc(N3CCNCC3)c3oc(-c4ccccc4)nc3n2)cc1
active: SR leukemia -1.84% | RPMI-8226 leukemia -32.6% | OVCAR-8 ovarian -25.1% | OVCAR-5 ovarian -82% | OVCAR-4 ovarian -88.2% | SK-OV-3 ovarian -46% | IGROV1 ovarian -88.8% | OVCAR-3 ovarian -53.4% | HS 578T breast -60.7% | NCI/ADR-RES ovarian -48.8% | T-47D breast -41.9% | MDA-MB-435 melanoma -93.9% | SW-620 colon -77.7% | MCF7 breast -62.3% | HCT-116 colon -31.7% | HCC-2998 colon -87.5% | KM12 colon -75.4%
inactive: BT-549 breast 106%

COc1cc2c(cc1-c1c(C)noc1C)ncc1nc(C3CCOCC3)n(C3CCC(OC(F)F)CC3)c12 (stereo unspecified)
inactive: SR leukemia 36.4% | RPMI-8226 leukemia 18% | OVCAR-8 ovarian 69.1% | OVCAR-5 ovarian 71% | OVCAR-4 ovarian 48.8% | SK-OV-3 ovarian 17.3% | IGROV1 ovarian 55.7% | OVCAR-3 ovarian 44.7% | HS 578T breast 54.9% | NCI/ADR-RES ovarian 53.7% | T-47D breast 11.3% | BT-549 breast 77.1% | MDA-MB-435 melanoma 48.9% | SW-620 colon 76.3% | MCF7 breast 18.5% | HCT-116 colon 66.1% | HCC-2998 colon 56.5% | KM12 colon 44.3%

COc1cc(C)cc(-c2c(-c3cc(N4CC(O)C4)nc(-c4cccnc4)n3)cnn2C)c1
inactive: SR leukemia 88.3% | RPMI-8226 leukemia 77.7% | OVCAR-8 ovarian 92.7% | OVCAR-5 ovarian 99.9% | OVCAR-4 ovarian 88.7% | SK-OV-3 ovarian 118% | IGROV1 ovarian 120% | OVCAR-3 ovarian 101% | HS 578T breast 80.5% | NCI/ADR-RES ovarian 83.1% | T-47D breast 62.6% | BT-549 breast 89.7% | MDA-MB-435 melanoma 92% | SW-620 colon 101% | MCF7 breast 87.6% | HCT-116 colon 96.1% | HCC-2998 colon 92.8% | KM12 colon 84.7%

COc1ccc(NC(=O)c2ccc(NC3=C(c4ccc(Cl)cc4)C(=O)NC3=O)cc2)cc1
inactive: SR leukemia 57.1% | RPMI-8226 leukemia 73.8% | OVCAR-8 ovarian 84.8% | OVCAR-5 ovarian 100% | OVCAR-4 ovarian 84.1% | SK-OV-3 ovarian 69.8% | IGROV1 ovarian 92.8% | OVCAR-3 ovarian 89.2% | HS 578T breast 102% | NCI/ADR-RES ovarian 88.3% | T-47D breast 62.3% | BT-549 breast 82.1% | MDA-MB-435 melanoma 95.3% | SW-620 colon 103% | MCF7 breast 83.5% | HCT-116 colon 88.9% | HCC-2998 colon 97.6% | KM12 colon 80.9%

O=C(/C=C/C12c3ccccc3C(c3ccccc31)C1C(=O)NC(=O)C12)c1cccs1 (stereo unspecified)
active: RPMI-8226 leukemia 1.76% | OVCAR-3 ovarian -0.389% | MDA-MB-435 melanoma 4.93%
inactive: SR leukemia 20.3% | OVCAR-8 ovarian 18.4% | OVCAR-5 ovarian 48% | OVCAR-4 ovarian 60% | SK-OV-3 ovarian 59.1% | IGROV1 ovarian 37% | HS 578T breast 36.2% | NCI/ADR-RES ovarian 26.6% | T-47D breast 39.9% | BT-549 breast 33.5% | SW-620 colon 27.1% | MCF7 breast 14.2% | HCT-116 colon 14.4% | HCC-2998 colon 99.4% | KM12 colon 22.6%

O=c1ccc2nc(-c3ccccc3)nn(-c3ccccn3)c-2c1
active: SR leukemia 1.2% | OVCAR-3 ovarian -14.9% | T-47D breast -40.9% | SW-620 colon -46.2% | MCF7 breast -37.1%
inactive: RPMI-8226 leukemia 35.8% | OVCAR-8 ovarian 80% | OVCAR-5 ovarian 117% | OVCAR-4 ovarian 83.5% | SK-OV-3 ovarian 83.9% | IGROV1 ovarian 89% | HS 578T breast 101% | NCI/ADR-RES ovarian 101% | BT-549 breast 108% | MDA-MB-435 melanoma 94.6% | HCT-116 colon 42.7% | HCC-2998 colon 103% | KM12 colon 104%

C#CCOC(=O)C(N)CSSCC(N)C(=O)O (stereo unspecified)
inactive: SR leukemia 96.1% | RPMI-8226 leukemia 103% | OVCAR-8 ovarian 111% | OVCAR-5 ovarian 84.4% | OVCAR-4 ovarian 95.9% | SK-OV-3 ovarian 109% | IGROV1 ovarian 99.5% | OVCAR-3 ovarian 112% | HS 578T breast 107% | NCI/ADR-RES ovarian 101% | T-47D breast 100% | BT-549 breast 104% | MDA-MB-435 melanoma 89.1% | SW-620 colon 85% | MCF7 breast 99.5% | HCT-116 colon 91.8% | HCC-2998 colon 101% | KM12 colon 108%

COc1cccc(-c2cc(-c3ccc(Nc4nc(Nc5ccc(Cl)cc5)nc(Nc5ccc(Cl)cc5)n4)cc3)nc(N)c2C#N)c1
inactive: OVCAR-8 ovarian 48.9% | OVCAR-5 ovarian 82.2% | OVCAR-4 ovarian 23.6% | SK-OV-3 ovarian 122% | IGROV1 ovarian 10.1% | HS 578T breast 14.1% | NCI/ADR-RES ovarian 73.3% | MCF7 breast 28.5% | KM12 colon 46.7%
active: SR leukemia -6.27% | RPMI-8226 leukemia -55.8% | OVCAR-3 ovarian -52.7% | T-47D breast -30.3% | BT-549 breast -30.1% | MDA-MB-435 melanoma -5.12% | SW-620 colon -39.7% | HCT-116 colon 6.35% | HCC-2998 colon -29.9%

COc1ccc(/C=C/C(=O)c2ccc(-n3cc(CN4CCN(c5cc6c(cc5F)c(=O)c(C(=O)O)cn6C5CC5)CC4)nn3)cc2)cc1
active: SR leukemia -2.25% | RPMI-8226 leukemia -24.4% | HCT-116 colon -31.3%
inactive: OVCAR-8 ovarian 67.4% | OVCAR-5 ovarian 92.1% | OVCAR-4 ovarian 88% | SK-OV-3 ovarian 76.9% | IGROV1 ovarian 26.6% | OVCAR-3 ovarian 39.3% | HS 578T breast 52.8% | NCI/ADR-RES ovarian 90.7% | T-47D breast 78.6% | BT-549 breast 65.8% | MDA-MB-435 melanoma 22.2% | SW-620 colon 32.8% | MCF7 breast 13.2% | HCC-2998 colon 44% | KM12 colon 42.6%

FC(F)(F)c1cccc(-c2nnn(Cc3cc(-c4cccc(Cl)c4)no3)n2)c1
inactive: SR leukemia 96.2% | RPMI-8226 leukemia 102% | OVCAR-8 ovarian 101% | OVCAR-5 ovarian 101% | OVCAR-4 ovarian 116% | SK-OV-3 ovarian 98.8% | IGROV1 ovarian 104% | OVCAR-3 ovarian 114% | HS 578T breast 107% | NCI/ADR-RES ovarian 108% | T-47D breast 108% | BT-549 breast 97.7% | MDA-MB-435 melanoma 105% | SW-620 colon 106% | MCF7 breast 99.1% | HCT-116 colon 96.7% | HCC-2998 colon 103% | KM12 colon 102%

COc1nc2ccccc2cc1/C=C1/C=C(c2ccccc2)NC1=O
active: MDA-MB-435 melanoma -12.5%
inactive: SR leukemia 20% | RPMI-8226 leukemia 53.7% | OVCAR-8 ovarian 44.8% | OVCAR-5 ovarian 85.4% | OVCAR-4 ovarian 65% | SK-OV-3 ovarian 50.3% | IGROV1 ovarian 39% | OVCAR-3 ovarian 17.2% | HS 578T breast 25.8% | NCI/ADR-RES ovarian 32.8% | T-47D breast 37.3% | BT-549 breast 51.4% | SW-620 colon 27.7% | MCF7 breast 24.2% | HCT-116 colon 12.7% | HCC-2998 colon 80.6% | KM12 colon 31.5%

COc1cccc(CNc2nnc(C)c(C)n2)c1O
inactive: SR leukemia 102% | RPMI-8226 leukemia 100% | OVCAR-8 ovarian 99.2% | OVCAR-5 ovarian 108% | OVCAR-4 ovarian 103% | SK-OV-3 ovarian 87% | IGROV1 ovarian 107% | OVCAR-3 ovarian 110% | HS 578T breast 108% | NCI/ADR-RES ovarian 104% | T-47D breast 94% | BT-549 breast 101% | MDA-MB-435 melanoma 111% | SW-620 colon 109% | MCF7 breast 97.3% | HCT-116 colon 100% | HCC-2998 colon 96.4% | KM12 colon 107%

CCCN1C(=O)N(CCC)C2C1NC(=S)N2/N=C/C=C/c1ccccc1OC (stereo unspecified)
active: OVCAR-3 ovarian -20.9% | HS 578T breast 9.95% | NCI/ADR-RES ovarian 9.94% | MDA-MB-435 melanoma -56.1%
inactive: SR leukemia 22% | RPMI-8226 leukemia 19% | OVCAR-8 ovarian 12.2% | OVCAR-5 ovarian 26.7% | OVCAR-4 ovarian 55.2% | SK-OV-3 ovarian 34.9% | IGROV1 ovarian 30.6% | T-47D breast 40.3% | BT-549 breast 56% | SW-620 colon 22% | MCF7 breast 17.4% | HCT-116 colon 18.3% | HCC-2998 colon 20.3% | KM12 colon 21.1%

Cc1c(CC(=O)Nc2ccccc2)nnn1-c1ccccc1
inactive: SR leukemia 103% | RPMI-8226 leukemia 103% | OVCAR-8 ovarian 105% | OVCAR-5 ovarian 108% | OVCAR-4 ovarian 115% | SK-OV-3 ovarian 110% | IGROV1 ovarian 106% | OVCAR-3 ovarian 115% | HS 578T breast 102% | NCI/ADR-RES ovarian 99.5% | T-47D breast 101% | BT-549 breast 112% | MDA-MB-435 melanoma 115% | SW-620 colon 110% | MCF7 breast 99.6% | HCT-116 colon 106% | HCC-2998 colon 102% | KM12 colon 108%
